For eight compounds, composite z-score and z-score results are on record in PubChem BioAssay.

Each structure is given as a SMILES string. Calls of active or inactive are those of the source. Unless noted, no rule for the calls is given here.

The subject of assay [1] is Wnt5a (protein binding on small-molecule microarray). Put plainly: Wnt5a binders on small-molecule microarray, primary screen, biophysical, 635/667 nm fluorescence (AID 1142).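 Also: fluorescence read at 667 nm with signal to noise per printed feature.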 As to conditions: 635 nm fluorescence, higher = more signal.
Assay [2] in a line: cell viability in Huh7 cells, primary screen, cytotoxicity control for HCV replication inhibitor project, CellTiter-Glo luminescence, basal, 48 h (AID 1143).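 Also: Huh7 hepatoma cells carrying a hepatitis C replication reporter with no stimulus; test concentration not given here.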 Conditions: Huh7 HCV replicon, higher = more signal, called active from +8 up or from −8 down.
Assay [3] in a line: P. aeruginosa biofilm formation inhibitors, primary screen, PAO1 strain, BacTiter-Glo luminescence, LB-PBS (AID 1144). As to conditions: 12 h, higher = more signal.
Assay [4] in a line: CREB reporter modulators without forskolin, primary screen, cell-based, PC12, CRE-LacZ reporter, unstimulated (AID 1145). As to conditions: no forskolin, luminescence, 4.5 h, higher = more signal, called active from +8 up or from −8 down.
Assay [5] can be described thus: CREB reporter modulators under forskolin, primary screen, cell-based, PC12, CRE-LacZ reporter, forskolin-stimulated (AID 1146).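 Also: PC12 cells with 6xCRE LacZ reporter stimulated by forskolin 10 µM; beta-galactosidase reporter signal reflecting CREB driven transcription.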 As to conditions: luminescence, 4.5 h, higher = more signal, called active from +8 up or from −8 down.
Assay [6] addresses Streptavidin (Streptomyces avidinii) (UniProt P22629). Put plainly: streptavidin binders on small-molecule microarray, primary screen, artefact control for SMM compound annotation, biophysical, 635/667 nm fluorescence (AID 1147).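 Also: signal reflects streptavidin binding to arrayed compounds as a control protein.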 Conditions: streptavidin binding, higher = more signal.
The nature of assay [7]: small-molecule binders of probe aInhba, primary screen, biochemical, small-molecule microarray, 635/667 nm fluorescence (AID 1148).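 Also: score merges 667nm spot fluorescence with signal-to-noise for antibody binding to printed compounds.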 As to conditions: higher = more signal.
Assay [8] has as its target Torsin-1A (Homo sapiens) (UniProt O14656). Put plainly: torsin A binders from cell lysate, primary screen, small-molecule microarray, wild-type, 635/667 nm (AID 1149). As to conditions: COS7 hTOR1A-WT lysate, 635 nm fluorescence, higher = more signal.
For assay [9] the target is unchanged. Briefly: small-molecule binders of mutant TOR1A in lysate, primary screen, cell lysate, small-molecule microarray, COS7 lysate, 635/667 nm fluorescence (AID 1150).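 Also: score pools 667 nm emission and signal to noise measuring lysate protein binding.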 As to conditions: COS7 hTOR1A mutant lysate, 635 nm fluorescence, higher = more signal.
The test system of assay [10] is Sonic hedgehog protein (Shh). Put plainly: small-molecule binders of Shh protein, primary screen, biochemical, small-molecule microarray, 635/667 nm fluorescence (AID 1151).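 Also: Shh protein binding to compounds spotted on small-molecule microarray slides; score combines spot fluorescence intensity with signal-to-noise across triplicate slides.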 Conditions: small-molecule microarray binding, 635 nm fluorescence; higher = more signal.
Assay [11] can be described thus: E. coli DRC41 culture turbidity changes, primary screen, E. coli filamentation inducer project, strain DRC41, OD650, 48 h (AID 1152).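 Also: E. coli MC1000 strain DRC41 lacking acrAB efflux pump and sulA.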 As to conditions: E. coli DRC41 (acrAB sulA), higher = more signal, called active from +8 up or from −8 down.
Assay [12] in a line: small-molecule binders of probe aLefty1, primary screen, biochemical, small-molecule microarray, 635/667 nm fluorescence (AID 1153).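 Also: score merges spot fluorescence with signal-to-noise ratio from the scanned slide images.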 Conditions: higher = more signal.
Assay [13] can be described thus: PSAC antagonists in infected red cells, primary screen, cell-based, P. falciparum Indochina, OD700, 1 h (AID 1154). Conditions: P. falciparum Indochina infected RBC osmotic lysis, higher = more signal, called active from +8 up or from −8 down.
Assay [14] is described as follows: PSAC antagonists in infected red cells, primary screen, cell-based, P. falciparum Indochina, OD700, 2 h (AID 1155).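 Also: lysis reports solute entry through the parasite surface anion channel PSAC; channel blockers reduce lysis of infected cells.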 Conditions: P. falciparum Indochina infected erythrocytes, osmotic lysis OD700; higher = more signal, called active from +8 up or from −8 down.
Assay [15] is described as follows: osmotic lysis modulators in infected erythrocytes, primary screen, PSAC antagonist project, cell-based, P. falciparum Indochina, OD700, 3 h (AID 1156). As to conditions: higher = more signal, called active from +8 up or from −8 down.
The nature of assay [16]: PSAC antagonists in infected red cells, primary screen, cell-based, P. falciparum Indochina, OD700, 18 h (AID 1157). Conditions: P. falciparum Indochina infected erythrocytes, osmotic lysis OD700, 18 h; higher = more signal, called active from +8 up or from −8 down.
The nature of assay [17]: modulators of S6 phosphorylation in cells, primary screen, cell-based, A549, cytoblot, luminescence, serum-stimulated (AID 1158).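 Also: serum-stimulated A549 lung adenocarcinoma cells; signal is phosphorylated S6 detected by cytoblot immunostaining with HRP secondary.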 As to conditions: A549 phospho-S6 cytoblot, 5 h, higher = more signal.
Assay [18] has as its target NADPH oxidase 2 (Homo sapiens) (UniProt P04839). Put plainly: NOX2-dependent H2O2 signal modulators, primary screen, NOX inhibitor project, cell-based, HEK293-NOX2, PMA-stimulated, Amplex Red fluorescence (AID 1159). Also: test concentration not given here. Conditions: 45 min, higher = more signal, called active from +8 up or from −8 down.
The target of assay [19] is NADPH oxidase 4 (Homo sapiens) (UniProt Q9NPH5). Briefly: NOX4-dependent H2O2 signal modulators, primary screen, NOX inhibitor project, cell-based, HEK293-NOX4, tetracycline-induced, Amplex Red fluorescence (AID 1160). As to conditions: 45 min, higher = more signal, called active from +8 up or from −8 down.
Assay [20] has as its target NADPH oxidase 5 (Homo sapiens) (UniProt Q96PH1). Put plainly: NOX5-dependent H2O2 signal modulators, primary screen, NOX inhibitor project, cell-based, HEK293-NOX5, Amplex Red fluorescence (AID 1161). As to conditions: HEK293-NOX5, ionomycin, 45 min, higher = more signal.

NADPH oxidase 2 (Homo sapiens), sequence (P04839 whole entry, looked up): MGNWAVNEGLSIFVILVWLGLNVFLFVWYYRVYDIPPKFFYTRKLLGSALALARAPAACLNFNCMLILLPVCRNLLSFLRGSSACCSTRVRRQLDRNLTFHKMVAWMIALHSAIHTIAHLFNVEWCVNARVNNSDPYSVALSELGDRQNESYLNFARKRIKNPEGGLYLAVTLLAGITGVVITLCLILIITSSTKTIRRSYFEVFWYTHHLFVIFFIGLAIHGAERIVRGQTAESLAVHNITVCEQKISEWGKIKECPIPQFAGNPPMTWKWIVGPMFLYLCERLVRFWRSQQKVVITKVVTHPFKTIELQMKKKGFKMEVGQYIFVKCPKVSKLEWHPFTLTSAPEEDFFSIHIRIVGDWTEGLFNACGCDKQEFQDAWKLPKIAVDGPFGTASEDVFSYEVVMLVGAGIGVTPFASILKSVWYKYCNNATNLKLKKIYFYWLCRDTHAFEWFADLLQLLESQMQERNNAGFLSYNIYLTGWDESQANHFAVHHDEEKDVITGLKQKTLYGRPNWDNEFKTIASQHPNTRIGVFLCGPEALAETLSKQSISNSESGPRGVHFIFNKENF
Streptavidin (Streptomyces avidinii), sequence (P22629 whole entry, looked up): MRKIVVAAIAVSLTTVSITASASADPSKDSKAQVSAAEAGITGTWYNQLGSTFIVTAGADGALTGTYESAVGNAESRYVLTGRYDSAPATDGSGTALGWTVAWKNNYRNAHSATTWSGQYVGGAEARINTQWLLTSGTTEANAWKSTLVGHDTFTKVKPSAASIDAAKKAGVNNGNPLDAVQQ
NADPH oxidase 4 (Homo sapiens), sequence (Q9NPH5 whole entry, looked up): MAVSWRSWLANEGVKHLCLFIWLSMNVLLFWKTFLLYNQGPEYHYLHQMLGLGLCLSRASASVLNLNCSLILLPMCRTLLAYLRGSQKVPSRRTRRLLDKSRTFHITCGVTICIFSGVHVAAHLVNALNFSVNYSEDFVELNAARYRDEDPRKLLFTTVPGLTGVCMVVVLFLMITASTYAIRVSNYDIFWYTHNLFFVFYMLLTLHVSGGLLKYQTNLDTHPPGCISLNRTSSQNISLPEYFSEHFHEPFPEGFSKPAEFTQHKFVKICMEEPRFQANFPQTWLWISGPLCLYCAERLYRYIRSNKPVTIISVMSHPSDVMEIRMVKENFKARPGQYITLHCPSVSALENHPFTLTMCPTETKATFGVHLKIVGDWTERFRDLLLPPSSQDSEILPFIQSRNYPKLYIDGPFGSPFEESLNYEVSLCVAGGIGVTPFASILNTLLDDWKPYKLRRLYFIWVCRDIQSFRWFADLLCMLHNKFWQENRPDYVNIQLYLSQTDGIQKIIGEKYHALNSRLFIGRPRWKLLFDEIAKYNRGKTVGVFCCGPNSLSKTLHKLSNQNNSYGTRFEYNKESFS
NADPH oxidase 5 (Homo sapiens), sequence (Q96PH1 whole entry, looked up): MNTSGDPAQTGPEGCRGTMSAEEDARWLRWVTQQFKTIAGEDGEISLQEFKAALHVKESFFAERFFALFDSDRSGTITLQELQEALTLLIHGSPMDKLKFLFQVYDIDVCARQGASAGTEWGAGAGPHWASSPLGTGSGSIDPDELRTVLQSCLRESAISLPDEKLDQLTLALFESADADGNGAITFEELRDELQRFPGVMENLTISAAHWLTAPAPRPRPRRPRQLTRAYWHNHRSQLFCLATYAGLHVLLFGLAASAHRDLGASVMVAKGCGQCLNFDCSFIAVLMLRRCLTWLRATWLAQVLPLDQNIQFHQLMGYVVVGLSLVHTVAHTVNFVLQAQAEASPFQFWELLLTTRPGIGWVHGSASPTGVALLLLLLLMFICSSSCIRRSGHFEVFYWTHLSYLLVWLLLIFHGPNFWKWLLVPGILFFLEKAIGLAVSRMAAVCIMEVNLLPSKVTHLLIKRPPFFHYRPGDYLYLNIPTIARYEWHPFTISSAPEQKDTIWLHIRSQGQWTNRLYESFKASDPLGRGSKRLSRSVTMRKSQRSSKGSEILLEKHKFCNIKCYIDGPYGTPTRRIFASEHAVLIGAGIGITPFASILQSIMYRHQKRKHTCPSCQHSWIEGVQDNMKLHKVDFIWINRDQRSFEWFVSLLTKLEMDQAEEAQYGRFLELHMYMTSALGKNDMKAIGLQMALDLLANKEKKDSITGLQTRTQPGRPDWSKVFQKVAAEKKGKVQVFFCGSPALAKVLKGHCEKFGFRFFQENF
Torsin-1A (Homo sapiens), sequence (O14656 whole entry, looked up): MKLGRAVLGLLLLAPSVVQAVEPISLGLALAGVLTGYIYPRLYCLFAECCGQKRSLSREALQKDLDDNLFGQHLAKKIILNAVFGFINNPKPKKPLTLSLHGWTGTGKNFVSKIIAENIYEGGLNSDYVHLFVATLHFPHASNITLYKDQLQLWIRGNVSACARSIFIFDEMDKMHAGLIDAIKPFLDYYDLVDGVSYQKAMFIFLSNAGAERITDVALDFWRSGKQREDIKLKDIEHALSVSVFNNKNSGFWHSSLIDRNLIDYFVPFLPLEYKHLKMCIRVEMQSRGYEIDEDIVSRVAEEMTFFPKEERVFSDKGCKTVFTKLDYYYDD

Consider `C[C@H]1NC(=O)[C@@]23C(=O)N[C@@H](Cc4ccccc4)C2[C@H](C)[C@@]2(C)O[C@H]2C3/C=C/C/C=C\CNC(=O)[C@H](Cc2ccccc2)NC1=O` (stereo not given in full), for which the composite z-score in [1] is 0.0319; in assay [6], -0.178; in [7], -0.0963; in assay [8], -0.2; in assay [9], 0.113; in [10] it was 1.63. Further, the composite z-score in assay [12] is -0.0378. Further, the z-score in [2] is -0.945 (inactive); in [3] it was -0.773 (inactive); in assay [4], -0.508 (inactive); in assay [5], -0.0421 (inactive); in assay [11], -0.213 (inactive); in assay [13], 0.874 (inactive). For the same compound, the z-score is 0.577 (inactive) in assay [14]; 0.395 (inactive) in [15]; 0.33 (inactive) in assay [16]; -0.271 in [17]; 1.63 (inactive) in [18]; -1.2 (inactive) in [19]. For the same compound, in assay [20], the z-score was 0.201.

For `O=C1N(Cc2ccccc2)c2ccccc2[C@@H]2OC(c3ccc(OCCCO)cc3)=N[C@]12Cc1ccccc1`, the composite z-score is -0.0069 in [1]; 0.89 in assay [6]; -0.0332 in [7]; 0.378 in assay [8]; 0.534 in assay [9]; 0.809 in assay [10]. Moreover, the composite z-score in assay [12] is -0.0896. For the same compound, the z-score in assay [2] was -4.55 (inactive); in [3] it was -0.236 (inactive); in assay [4] it was 1.37 (inactive); in [5], -1.64 (inactive); in [11] it was 0.65 (inactive); in assay [13] it was 29.4 (active). Besides, the z-score in [14] is 26.1 (active); in assay [15] it was 4.66 (inactive); in [16], 2.38 (inactive); in assay [17], 0.724; in assay [18], -1.08 (inactive); in assay [19], -0.653 (inactive). In addition, the z-score in assay [20] was -2.11.

With `CCCCO[C@H]1C[C@H]2C(I)=C[C@@H]1C(=O)[C@]21CO1`, the composite z-score in assay [1] is -0.0784; in assay [6], -0.258; in assay [7] it was -0.161; in assay [8], -0.336; in [9], -0.145; in assay [10] it was 0.816. The composite z-score in assay [12] was -0.369. Also, the z-score is -0.232 (inactive) in assay [2]; 0.0666 (inactive) in [3]; 0.496 (inactive) in assay [4]; 0.672 (inactive) in assay [5]; -1.55 (inactive) in assay [11]; -0.0445 (inactive) in assay [13]. Besides, the z-score was 0.18 (inactive) in assay [14]; -0.163 (inactive) in [15]; -0.16 (inactive) in [16]; -0.408 in [17]; 0.0778 (inactive) in [18]; 0.609 (inactive) in assay [19]. Also, in [20], the z-score is -0.383.

Take `O=C1O[C@@H](c2ccccc2)[C@@H](c2ccccc2)N2[C@@H](c3ccc(O)cc3)[C@]3(C(=O)Nc4ccc(C#CC5(O)CCCCCC5)cc43)[C@@H](C(=O)NC[C@H](O)c3ccccc3)[C@H]12`: the composite z-score in assay [1] is 0.0895; in [6] it was -0.508; in assay [7], -0.0221; in assay [8], 0.0581; in assay [9], -0.135; in assay [10] it was 0.217. The same compound registered a composite z-score in assay [12] of 0.315. Besides, the z-score in assay [2] was -1.42 (inactive); in assay [3] it was -0.144 (inactive); in [4], -0.606 (inactive); in [5] it was -0.448 (inactive); in [11], -0.557 (inactive); in [13] it was 0.996 (inactive). Moreover, the z-score in assay [14] is 0.707 (inactive); in assay [15] it was 1.08 (inactive); in assay [16], 0.973 (inactive); in [17], 0.173; in assay [18], 1.14 (inactive); in assay [19] it was 0.441 (inactive). In [20], this compound came in with a z-score of 0.0466.

As to `COc1ccc([Si](C)(C)[C@@H]2[C@@H](CC(=O)N(CCO)Cc3ccccc3)O[C@]3(C(=O)N(c4ccccc4)c4ccccc43)[C@H]2C)cc1`, the composite z-score was 0.272 in [1]; 0.675 in assay [6]; -0.125 in assay [7]; 0.555 in assay [8]; 0.3 in assay [9]; 1.17 in assay [10]. The same compound came in with a composite z-score in assay [12] of 0.201. For the same compound, the z-score was -7.08 (inactive) in assay [2]; -0.334 (inactive) in assay [3]; 7.53 (inactive) in [4]; -2.26 (inactive) in [5]; 1.3 (inactive) in [11]; 9.05 (active) in assay [13]. The z-score was 1.2 (inactive) in assay [14]; -1.43 (inactive) in [15]; 0.303 (inactive) in [16]; 1.73 in [17]; -0.0719 (inactive) in [18]; 0.574 (inactive) in assay [19]. Besides, the z-score in assay [20] was -1.55.

`COC(=O)[C@@]1(Cc2ccc(F)cc2)[C@H]2c3cc(C(=O)N(C)C)n(Cc4cc(F)cc5c4OCOC5)c3C[C@H]2CN1C(=O)c1ccccc1`: the composite z-score was 0.462 in assay [1]; 1.15 in [6]; 0.115 in assay [7]; 0.141 in [8]; 0.702 in [9]; 0.3 in assay [10]. The composite z-score in [12] is 0.487. Also, the z-score in assay [2] is -3.74 (inactive); in assay [3], 0.258 (inactive); in assay [4], 0.397 (inactive); in assay [5], -0.201 (inactive); in assay [11] it was -0.62 (inactive); in assay [13] it was 5.56 (inactive). For the same compound, the z-score in assay [14] was 0.0161 (inactive); in assay [15], 0.366 (inactive); in assay [16] it was -1.27 (inactive); in assay [17], 1.16; in [18] it was -0.508 (inactive); in [19] it was 0.966 (inactive). Further, the z-score in assay [20] is -3.94.

For `CCOC(=O)C1CCCCN1` (stereo not given), the composite z-score in assay [1] came out at 0.781; in [6], 0.412; in assay [7] it was 0.705; in assay [8], 0.544; in assay [9], 0.388; in assay [10] it was 0.506. The compound also yielded a composite z-score in assay [12] of 1.08. The z-score in assay [2] is 0.319 (inactive); in assay [3], 0.566 (inactive); in assay [4] it was -0.788 (inactive); in assay [5], -0.398 (inactive); in assay [11], -0.641 (inactive); in assay [13] it was -0.536 (inactive). Also, the z-score in assay [14] is 0.0175 (inactive); in assay [15], -0.965 (inactive); in [16] it was 0.0086 (inactive); in assay [17], -0.0896; in assay [18], 0.0494 (inactive); in assay [19] it was 0.0488 (inactive). For the same compound, in assay [20], the z-score is -0.117.

`CCCCC(=C=CC[C@@H](O)c1ccccc1OCCO)C[C@@H](O)COCc1ccccc1`: the composite z-score in assay [1] is -0.027; in [6], -0.385; in assay [7], 0.257; in assay [8] it was -0.745; in [9], -0.592; in assay [10], 0.697. The compound further registered a composite z-score in assay [12] of 0.117. The z-score is -2.16 (inactive) in assay [2]; -0.631 (inactive) in [3]; 17.1 (active) in assay [4]; -0.749 (inactive) in [5]; 1.47 (inactive) in [11]; 17.5 (active) in assay [13]. For the same compound, the z-score in assay [14] is 1.74 (inactive); in [15], -0.255 (inactive); in assay [16], -0.385 (inactive); in [17] it was 1.51; in assay [18] it was -0.123 (inactive); in assay [19] it was -0.101 (inactive). Also, in assay [20], the z-score was -2.04.
